These compounds were tested against T1, USP38 (UniProt Q8NB14) (assay: log2 ratio of Biotin-Ahx-Ub-VS probe labelling (compound/DMSO); higher = less target engagement, active = hit call of the paper (q ≤ 0.05, log2 ratio ≤ -1)). Conditions: compound concentration: 50uM; treatment time: 3 h.
T1 sequence (whole entry): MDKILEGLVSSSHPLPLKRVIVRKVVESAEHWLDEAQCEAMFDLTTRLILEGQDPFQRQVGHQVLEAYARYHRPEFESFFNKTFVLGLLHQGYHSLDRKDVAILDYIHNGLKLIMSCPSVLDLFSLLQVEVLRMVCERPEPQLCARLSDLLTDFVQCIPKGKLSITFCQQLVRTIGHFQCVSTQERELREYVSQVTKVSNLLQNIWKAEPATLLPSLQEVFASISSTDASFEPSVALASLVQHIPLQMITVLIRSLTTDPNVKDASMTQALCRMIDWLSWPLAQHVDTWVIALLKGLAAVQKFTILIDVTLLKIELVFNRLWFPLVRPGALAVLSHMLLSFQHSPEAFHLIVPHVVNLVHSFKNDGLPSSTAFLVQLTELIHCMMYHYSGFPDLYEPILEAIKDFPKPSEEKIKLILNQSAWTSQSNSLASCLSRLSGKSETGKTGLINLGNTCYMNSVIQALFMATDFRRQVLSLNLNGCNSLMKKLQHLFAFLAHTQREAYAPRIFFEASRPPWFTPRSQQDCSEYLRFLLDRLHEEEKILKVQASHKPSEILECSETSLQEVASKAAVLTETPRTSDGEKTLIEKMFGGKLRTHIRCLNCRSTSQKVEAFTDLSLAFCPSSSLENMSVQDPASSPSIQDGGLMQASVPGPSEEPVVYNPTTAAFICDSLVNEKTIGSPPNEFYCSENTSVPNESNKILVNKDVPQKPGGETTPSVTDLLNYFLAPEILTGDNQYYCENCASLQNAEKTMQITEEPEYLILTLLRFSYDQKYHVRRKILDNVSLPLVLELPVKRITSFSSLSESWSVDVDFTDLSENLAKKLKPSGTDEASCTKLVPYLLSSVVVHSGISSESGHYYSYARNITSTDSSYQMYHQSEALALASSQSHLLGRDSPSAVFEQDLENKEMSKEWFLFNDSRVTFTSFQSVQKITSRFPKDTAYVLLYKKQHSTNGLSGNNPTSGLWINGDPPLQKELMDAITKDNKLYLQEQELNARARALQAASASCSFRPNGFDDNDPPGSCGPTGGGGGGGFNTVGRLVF
Method: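 Round 2 competitive ABPP in HEK293T lysate. Purified HTC-D2B compounds were tested at 50 and 200 µM for 3 h, followed by Biotin-Ahx-Ub-VS enrichment and diaPASEF LC-MS/MS. Values are the average log2 ratio (compound/DMSO) from an unpaired t-test (n=3 treated, n=26 DMSO).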

log2 ratio of Biotin-Ahx-Ub-VS probe labelling, inactive:
O=C(CCl)NC1CCCc2ccccc21 (stereo unspecified) 0.0146
O=C(CCl)N[C@H]1CCCc2ccccc21 0.0645
O=C(CCl)N1Cc2sccc2C(O)C1 (stereo unspecified) 0.173
CCCC1c2cc(OC)c(OC)cc2CCN1C(=O)CCl (stereo unspecified) -0.184
O=C(CCl)NC(c1cccs1)C1CCCC1 (stereo unspecified) 0.192
CN(Cc1cccc(Br)c1)C(=O)CCl 0.171
O=C(CCl)N1CCc2cc(Cl)c(Cl)cc2C1 0.253
COc1cccc(CN(CCCc2ccccc2)C(=O)CCl)c1 -0.105
Cc1ccccc1COc1cccc(CN(C)C(=O)CCl)c1 -0.192
O=C(CCl)N1CCc2nc(-c3ccccc3)ncc2C1 0.272
CN(Cc1ccccc1)C(=O)CCl -0.0215
CCC1c2cc(Cl)c(OC)cc2CCN1C(=O)CCl (stereo unspecified) 0.207
O=C(CCl)N1CCc2nocc2C1 -0.0321
O=C(CCl)NC1CCOc2ccc(Cl)cc21 (stereo unspecified) 0.126
O=C(CCl)NC1CCSc2ccccc21 (stereo unspecified) 0.05
Cl.Cl.O=C(CCl)N1CCc2nc(N3CCN(c4ccc(F)cc4)CC3)ncc2C1 0.202
COc1ccc(CN(C)C(=O)CCl)cc1 0.023
O=C(CCl)N1CCc2scc(Br)c2C1 0.0294

Same assay, conditions: compound concentration: 200uM; treatment time: 3 h

log2 ratio of Biotin-Ahx-Ub-VS probe labelling, inactive:
O=C(CCl)NC1CCCc2ccccc21 (stereo unspecified) -0.162
O=C(CCl)N[C@H]1CCCc2ccccc21 -0.252
O=C(CCl)N1Cc2sccc2C(O)C1 (stereo unspecified) -0.212
CCCC1c2cc(OC)c(OC)cc2CCN1C(=O)CCl (stereo unspecified) -0.48
O=C(CCl)NC(c1cccs1)C1CCCC1 (stereo unspecified) -0.22
CN(Cc1cccc(Br)c1)C(=O)CCl -0.322
O=C(CCl)N1CCc2cc(Cl)c(Cl)cc2C1 -0.962
COc1cccc(CN(CCCc2ccccc2)C(=O)CCl)c1 -0.679
Cc1ccccc1COc1cccc(CN(C)C(=O)CCl)c1 -0.383
O=C(CCl)N1CCc2nc(-c3ccccc3)ncc2C1 -0.407
CN(Cc1ccccc1)C(=O)CCl -0.641
CCC1c2cc(Cl)c(OC)cc2CCN1C(=O)CCl (stereo unspecified) -0.934
O=C(CCl)N1CCc2nocc2C1 -0.473
O=C(CCl)NC1CCOc2ccc(Cl)cc21 (stereo unspecified) -0.261
O=C(CCl)NC1CCSc2ccccc21 (stereo unspecified) -0.3
Cl.Cl.O=C(CCl)N1CCc2nc(N3CCN(c4ccc(F)cc4)CC3)ncc2C1 -0.918
COc1ccc(CN(C)C(=O)CCl)cc1 -0.826
O=C(CCl)N1CCc2scc(Br)c2C1 -0.844

From the supplement of paper PMC11732987, “Enantioselective OTUD7B fragment discovery through chemoproteomics screening and high-throughput optimisation” (Communications Chemistry, 2025)
